Screening data from PubChem.
TLR4 MyD88 comp = inhibitors of human TLR4-MyD88 binding | O00206+Q99836 | HeLa CL3-4 TLR4/MyD88 BLA complementation, FRET ratio | inhibition, % at 8.4 µM | 200,000 tested, 0.18% active; in the data active = inhibition above about 25%;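 also: 0% = vehicle and 100% = reference inhibitor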
TLR9-MyD88 block = inhibitors of human TLR9-MyD88 binding. CHO BLA complementation TLR9-MyD88, CCF4 FRET ratio. inhibition, % at 4.98 µM. 340,000 tested, 0.21% active. AID 504734;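 active = inhibition above the mean over all tested compounds plus 3 SD, cut at about 21% in these data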;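 also: 0% = DMSO only wells and 100% = clavulanate BLA inhibitor control wells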
NOD2-RIPK2 inh = NOD2-RIPK2 protein interaction inhibition; CHO BLA complementation NOD2-RIPK2, CCF4 ratio; O43353; AID 624267; inhibition, % at 4.98 µM; 360,000 tested, 0.38% active; in the data active = inhibition above about 21%;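 also: 0% = vehicle only and 100% = reference blocker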
ABHD5 PLIN5 PPI = blocks binding of human ABHD5 to perilipin-5; 360,000 tested, 0.78% active; Q00G26+Q8WTS1; inhibition, % at 4 µM; Split G. princeps luciferase complementation, luminescence, 4 h;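 active = inhibition above the mean inhibition across every tested compound plus 3 SD, cut at about 22% in these data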;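 also: 0% = DMSO only wells and the 100% control is not disclosed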
CRFR2-BP antag = blocks CRF-induced signaling of the CRF-BP/CRF-R2 complex; HEK293 CRF-R2/CRF-BP, CRF-induced calcium fluorescence; inhibition, % at 11.8 µM; 350,000 tested, 0.59% active;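 active = inhibition of the ligand-induced calcium signal above about 50% at the single tested concentration, limit read from the data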
m5-HT2A agonist = activates the mouse 5-HT2A serotonin receptor; CHO-K1 mHTR2A beta-arrestin complementation, luminescence; percent of 30 µM serotonin response; activation, % at 7.6 µM; 360,000 tested, 0.66% active;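 active = activation above a run cutoff, the mean activation of all tested compounds plus 3 SD, cut at about 14% in these data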;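 also: 0% = plate median of compound wells and 100% = 30 µM serotonin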
* = called active by the depositor; x = no result given. Sampled rows, rich in hits. Any-hit rate of the full collection: about 2.4%.

SMILES	TLR4 MyD88 comp	TLR9-MyD88 block	NOD2-RIPK2 inh	ABHD5 PLIN5 PPI	CRFR2-BP antag	m5-HT2A agonist
CO/N=C/C(C#N)c1ncc(C(F)(F)F)cc1Cl (stereo not drawn)	-16	-4	-4	5	77*	7
O=C(O)c1ccc(N2CCCCCC2)c(N2C(=O)c3ccccc3C2=O)c1	-16	-1	2	-2	-3	2
Cc1cc(C)cc(NC(=O)C2CCCN(c3nccc(C)n3)C2)c1 (stereo not drawn)	9	-1	-8	5	54*	-2
Cc1cccc(CSc2ccc3nnc(-c4cccs4)n3n2)c1	3	2	3	1	63*	-3
COc1ccc(C2CC(c3ccc(C)o3)=NN2C(C)=O)cc1 (stereo not drawn)	7	-4	0	2	13	-2
O=C(NCCO)c1nc(C(=O)c2ccc(Cl)cc2)c2ccccc2n1	x	-4	6	-13	71*	0
COc1ccc(Br)cc1CN1CCCCCCC1	6	-4	-15	7	-3	0
COc1ccc(Cc2c(-c3ccc(OC)c(OC)c3)nc3cc(C)c(Br)c(C)n23)c(C)c1	x	x	-9	3	x	9
CCOC(=O)c1c(C)[nH]c(C(=O)OCC(=O)Nc2sc(C(=O)N(C)C)c(C)c2C(=O)OCC)c1C	x	-15	5	-6	87*	2
O=C(CCN1CCCCC1)c1ccc2c(c1)OCO2	0	-3	13	-2	51*	-1
O=C1NC[C@H](CCCCN2C[C@H](Cc3ccc(O)cc3)N(CCc3ccc(O)cc3)C(=O)C2=O)N(CC2CCCCC2)C1=O	x	x	-4	-5	x	-2
CCCCNC(=O)C1(C)CCN1C(=O)c1cc(F)ccc1C (stereo not drawn)	x	x	7	3	x	-1
O=C(CC1C(=O)NCCN1C(=O)Nc1ccccc1)Nc1ccc2c(c1)OCO2 (stereo not drawn)	3	-2	3	3	74*	-2
O=S(=O)(Nc1cc(C(F)(F)F)ccc1N1CCOCC1)c1ccccc1	x	-10	-4	-1	-14	6
COC(=O)CSC1=NS(=O)(=O)c2ccccc21	11	6	-7	-14	92*	-1
Cc1ccc(NC(=O)COC(=O)c2cccnc2Cl)cc1S(=O)(=O)N1CCOCC1	x	-10	-6	-5	64*	-7
CCOC(=O)CSC1=C(C#N)C(c2ccc(Cl)cc2)C(C(=O)OC)C(=O)N1 (stereo not drawn)	8	-2	-13	11	53*	3
Brc1ccc(CSc2nnc(Cc3c[nH]c4ccccc34)o2)cc1	2	17	-7	-3	50*	-2
CC(C)CN1CCC1(C)C(=O)Nc1cccc(C#N)c1 (stereo not drawn)	x	x	0	-2	x	6
N#Cc1c(C(F)(F)F)cc(-c2ccc(Cl)cc2)[nH]c1=O	6	9	-2	-8	63*	8
COCCN(CCOC)Cc1cc(=O)oc2ccccc12	x	x	9	1	x	-2
O=C(O)C(c1ccccc1)C1(O)CCCC1 (stereo not drawn)	12	-7	6	0	97*	-1
CC1(C(=O)NCc2ccccc2)CSCC(=O)N1Cc1cccs1 (stereo not drawn)	x	x	-19	11	x	2
COc1ccc(CN2CCS(=O)(=O)CC2)cc1OC	1	-2	0	2	64*	-2
CCCCCCCCN1C(=O)[C@H](CC(=O)NCc2ccc(OC)c(OC)c2)C[C@@]2(C(=O)OC)CCCCC=C12	x	x	-7	-5	x	-5
COc1ccc(OC)c(NC(=S)N2CCN(Cc3ccccc3)CC2)c1	2	7	-1	4	13	3
Cc1cc(C)c(NC(=O)C2C(=O)Nc3ccccc3C(=O)N2C(C)(C)C)c(C)c1 (stereo not drawn)	x	x	6	-1	x	-5
